Assay results as given in the supplement of paper PMC6555819.

Test system: FXR:RXRa (NR concentration 270 nM, RXRa partner concentration 90 nM)
Assay: PBM binding z-score (relative to random genomic background probes); higher = stronger binding; sequences stand for … in GC…GCGATTGACAGCGTAGAATGAAGG
Procedure, shortened: (§1)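 The probes on custom Agilent 4×180K protein-binding microarrays were double-stranded, with 34-nt variable regions bearing direct-repeat seeds, single-nucleotide variants, half-site ablations and random human genomic background sequences. Incubation lasted 1 h with ligand-free nuclear receptor dimers in PBS pH 7.4, 2% milk, 0.02% Triton X-100, 1 mM DTT, 0.2 mg/mL BSA and 0.4 mg/ml salmon testes DNA. Antibodies against each partner (one per run) detected bound dimers, and fluorescence scans were regression-normalized. Binding z-scores take the random background probes as reference.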

| Sequence | PBM binding z-score |
| --- | --- |
| TCTTGTAGATCAAGCAGGTTAATAAAGCCTGAGT | 0.189 |
| CCAGACAGGTGAAAGGTACCTCAGTCTGGTACGC | -0.0455 |
| CGTCCAAGGGCATAGGAGGTCAGTGAAGACAGAT | 3.02 |
| CAAACTAGGTCACGATAGGTCAAAGTCGAATGAC | 5.83 |
| TCTCGGAGGACACCAAGGTCAGAGCTTTCCAGAG | 1.66 |
| TCATATAGGTAAAGGTGAAAGGCGAACGATATGA | 0.813 |
| CGAACGAGGGCATGAGTTGATCGCAAATGCCGAT | 0.394 |
| GCTCCTAGGTCAACTGATGGTCAGCTAAAGCTCG | 4.73 |
| AGTCAAAGTTCATCTAGCTAACGTAAGATATGCT | 6.22 |
| TTTCCAAGGTGAGCTGAGGTCGTTGATCCAACTC | 2.71 |
| CCTAGCAGGCCAATCTGGGTTACTCAAGGCTTGA | 0.0367 |
| TCTGCTAGGTCAGTAGGTCAGCTAACGAGCTGCC | 1.81 |
| CGTCCAAGGTCAAGGACAGTGAAAGAGACTCGAA | 6.84 |
| CTCAAAAGGTCGTGCTCAGGTGAGTATACCAAAC | 5.46 |
| ACTAGAAGGCCAAGTTTGGGTCACTCAAACAAAG | 0.681 |
| GCAGACAGGTGAGACGCAGGTAACTCAGGGTGGC | -0.153 |
| ACTAGCAGGCCAAGGGTCAATCAAGATTAGTCCG | 3.02 |
| AGTGAAAGTTCATCTAGGTAACGTAAGATATGCT | 5.95 |
| CAAACTAGGTCACAGGAAGGTCAAAGTCCGCATG | 5.68 |
| CGTCCAACGTCAATGCTAGGTCAGTGAAAGCATT | -0.119 |

| Sequence | PBM binding z-score |
| --- | --- |
| AATGCAGGGTCACTAGGCCAGAGTAGGTACGAAT | 6.22 |
| ACTGACAGGTGAGTGAAGGTAACTCAGCTGGACG | 0.406 |
| ACTATTAGTCGACTTAGGGCAACCGATACGACGC | -0.365 |
| TCATATAGGTAAATGCTAAGTGAAAGTCCGATCT | 1.1 |
| CCTCGGAGGACGACAGGAGGTCAGAGCTGCCAGA | 0.759 |
| CCGACTGAGGCAAGGTTACCATAACGCACAGCCA | 0.169 |
| TTACCAAGGTGAAAGGTCGTCGATGCACGCCTTG | 3.2 |
| CGAACTAAGTCAAGGACAGTGAATCTCCGCACGC | -0.155 |
| CGTCTAAGGTCAGAGAGGTCAGTGAATGCCGAGT | 6.73 |
| TGAATGAGGTGATAAGATCAGGGAACGTTGCAAA | 0.365 |
| CCTAGCAGGCCAGGGTCACTGAAGCATTTCGCTT | 2.08 |
| TTATATAGGTAAACAGGTGAAAGTCCGTAAGTTA | 0.62 |
| TAGCCTAGGTCCGATCGGGCCAGTATACGCTATA | -1.62 |
| AGAACGAGGGCAGGCTGAGTTGATAGCAGAGTAG | -0.312 |
| GCTTACGGGTCAAAGATTATAGCATGAATAGAAT | 5.74 |
| TCTAGCAGGCCACAGGGTCACTCAAGAGGTACGG | 1.75 |
| TAGCCTAGGTCACTGGGCCAGTATAGTACGCATC | 3.22 |
| TTACCAAGATGAAGGTCGTTGATCCCTCTGTAGA | 1.47 |
| GATATAGGGTCAAGGCCAGAGTACGCGTATTGAT | 7.01 |
| GCGAATGGGGCAAAGCAGGTTACCATAAGGTTGG | 0.135 |

Test system: LXRa:RXRa (NR concentration 270 nM, RXRa partner concentration 90 nM)
Assay: as above
Procedure, shortened: as §1

| Sequence | PBM binding z-score |
| --- | --- |
| TCTTGTAGATCAAGCAGGTTAATAAAGCCTGAGT | 0.118 |
| CCAGACAGGTGAAAGGTACCTCAGTCTGGTACGC | 0.27 |
| CGTCCAAGGGCATAGGAGGTCAGTGAAGACAGAT | 5.05 |
| CAAACTAGGTCACGATAGGTCAAAGTCGAATGAC | 8.21 |
| TCTCGGAGGACACCAAGGTCAGAGCTTTCCAGAG | 1.05 |
| TCATATAGGTAAAGGTGAAAGGCGAACGATATGA | 1.12 |
| CGAACGAGGGCATGAGTTGATCGCAAATGCCGAT | 0.374 |
| GCTCCTAGGTCAACTGATGGTCAGCTAAAGCTCG | 3.62 |
| AGTCAAAGTTCATCTAGCTAACGTAAGATATGCT | 5.88 |
| TTTCCAAGGTGAGCTGAGGTCGTTGATCCAACTC | 1.69 |
| CCTAGCAGGCCAATCTGGGTTACTCAAGGCTTGA | -0.0703 |
| TCTGCTAGGTCAGTAGGTCAGCTAACGAGCTGCC | 1.55 |
| CGTCCAAGGTCAAGGACAGTGAAAGAGACTCGAA | 4.98 |
| CTCAAAAGGTCGTGCTCAGGTGAGTATACCAAAC | 4.03 |
| ACTAGAAGGCCAAGTTTGGGTCACTCAAACAAAG | 0.517 |
| GCAGACAGGTGAGACGCAGGTAACTCAGGGTGGC | -0.129 |
| ACTAGCAGGCCAAGGGTCAATCAAGATTAGTCCG | 2.94 |
| AGTGAAAGTTCATCTAGGTAACGTAAGATATGCT | 5.92 |
| CAAACTAGGTCACAGGAAGGTCAAAGTCCGCATG | 6.01 |
| CGTCCAACGTCAATGCTAGGTCAGTGAAAGCATT | 0.271 |

| Sequence | PBM binding z-score |
| --- | --- |
| AATGCAGGGTCACTAGGCCAGAGTAGGTACGAAT | 4.62 |
| ACTGACAGGTGAGTGAAGGTAACTCAGCTGGACG | 0.0865 |
| ACTATTAGTCGACTTAGGGCAACCGATACGACGC | -0.211 |
| TCATATAGGTAAATGCTAAGTGAAAGTCCGATCT | 0.928 |
| CCTCGGAGGACGACAGGAGGTCAGAGCTGCCAGA | 1.38 |
| CCGACTGAGGCAAGGTTACCATAACGCACAGCCA | 0.738 |
| TTACCAAGGTGAAAGGTCGTCGATGCACGCCTTG | 3.29 |
| CGAACTAAGTCAAGGACAGTGAATCTCCGCACGC | -0.206 |
| CGTCTAAGGTCAGAGAGGTCAGTGAATGCCGAGT | 5.75 |
| TGAATGAGGTGATAAGATCAGGGAACGTTGCAAA | -0.0507 |
| CCTAGCAGGCCAGGGTCACTGAAGCATTTCGCTT | 1.76 |
| TTATATAGGTAAACAGGTGAAAGTCCGTAAGTTA | 0.679 |
| TAGCCTAGGTCCGATCGGGCCAGTATACGCTATA | -1.4 |
| AGAACGAGGGCAGGCTGAGTTGATAGCAGAGTAG | -0.562 |
| GCTTACGGGTCAAAGATTATAGCATGAATAGAAT | 3.66 |
| TCTAGCAGGCCACAGGGTCACTCAAGAGGTACGG | 1.69 |
| TAGCCTAGGTCACTGGGCCAGTATAGTACGCATC | 2.31 |
| TTACCAAGATGAAGGTCGTTGATCCCTCTGTAGA | 1.91 |
| GATATAGGGTCAAGGCCAGAGTACGCGTATTGAT | 4.58 |
| GCGAATGGGGCAAAGCAGGTTACCATAAGGTTGG | 0.262 |
